Bioassay records (PubChem)
SARS PLpro yeast – qHTS of Yeast-based Assay for SARS-CoV PLP; S. cerevisiae expressing SARS-CoV PLpro, growth rescue; Potency, µM (top dose mostly 32.9 µM), for inactives: top-dose activity, positive = growth rescue, hits mostly activators; actives 0.19% (n = 330,000); AID 485353, 2010; calls by dose curve; also: 0% is about no effect; nearly all actives have a fitted effect of over 55% in size
Pf growth 48h – Primary qHTS for delayed death inhibitors of the malarial parasite plastid, 48 hour incubation; P. falciparum luciferase growth in erythrocytes, 48 h; Potency, µM (doses to about 28.7 µM), for inactives: top-dose activity change, negative = inhibition, most hits filed as inhibitors; actives 5.9% (n = 310,000); also: % is scaled to controls: 0 for no effect and ±100 for the full control effect
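Luciferase-expressing parasites in RBCs, 2% Hct / 0.1% parasitemia final; RPMI 1640 + 0.5% Albumax; 37 C, 5% CO2, one generation; luminescence read-out, lower signal = inhibition.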
AMA1 RON2 block – qHTS for Inhibitors of AMA1-RON; Towards Development of Antimalarial Drug Lead: Primary Screen | Plasmodium falciparum AMA1 (3D7) - RON2 peptide interaction | AlphaScreen AMA1-biotinylated RON2 peptide binding | Potency, µM (titrated, usually from 58.2 µM), inactives show top-dose activity change, negative = inhibition, usual class: inhibitors | actives 0.2% (n = 360,000);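 also: 0% = vehicle wells and -100% = peptide control; nearly all actives have a fitted effect of over 45% in size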
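AMA1 (3D7) with his tag at 25 nM final met compounds first, then biotinylated RON2 peptide at 25 nM; detection used donor plus acceptor beads, 10 µg/mL apiece, read by AlphaScreen after 30 min at room temperature.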
Pf growth 96h – Primary qHTS for delayed death inhibitors of the malarial parasite plastid, 96 hour incubation; P. falciparum luciferase reporter growth, 96 h; Potency, µM (top dose mostly 28.7 µM), for inactives: at the highest dose activity change, negative = inhibition, most hits filed as inhibitors; actives 6.9% (n = 320,000); also: % is scaled to controls: 0 for no effect and ±100 for the full control effect
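P. falciparum expressing integrated firefly luciferase, in erythrocytes at 2% hematocrit, 0.05% parasitemia, incubated with compounds 96 h at 37 C, 5% CO2. Growth inhibition read as loss of luminescence; two-generation exposure targets delayed-death apicoplast inhibitors.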
An asterisk follows results filed as active; ? = inconclusive; . = not tested or not shown; [ ] = dose if it differs, or a comment. Sampled rows, rich in hits. Any-hit rate of the full collection: about 9.4%. Unless noted, calls follow the shape of the dose curve; as a rule, active = well fitted curve in the direction sought with a large enough effect; inconclusive = small, poorly fitted or top-dose-only effect, or another doubt; inactive = no such curve, though single readings can be large; an effect the other way counts as inactive or inconclusive. Potency is read from the fitted curve at half-maximal effect.

SMILES	SARS PLpro yeast	Pf growth 48h	AMA1 RON2 block	Pf growth 96h
CCOC(=O)/C(C#N)=C/Nc1ccccc1NS(=O)(=O)c1ccc2c(c1)OCCO2	-3%	9.3µM*	75%	12µM*
O=C(Nc1nc2ccccc2s1)c1ccccc1[N+](=O)[O-]	-2%	66%	-4%	?
CNC(=O)CSc1nnc(-c2cccnc2)n1-c1ccc(C)cc1	0%	-1%	-3%	-10%
CC(C)NC(=O)COc1ccc(S(=O)(=O)N2CCCC2)cc1	-3%	-16%	-7%	1.5µM*
CCN(CC)CCNC(=O)Cn1cnc2sc(C)c(S(=O)(=O)N3CCN(c4ccccc4OC)CC3)c2c1=O	1%	1%	-3%	?
Cc1cccn2c(=O)c(C(=O)NC3CCCCC3)c(O)nc12	-2%	?	-4%	?
CC1Oc2ccccc2N(CC(=O)N2CCCc3ccccc32)C1=O (stereo not drawn)	10%	-21%	-3%	9.3µM*
O=C(Nc1cccc(Br)c1)c1ccc(Cl)c(S(=O)(=O)N2CCOCC2)c1	-6%	6.6µM*	12%	-3%
COc1cccc(-c2cc(=O)c3cc(NC(=O)c4ccc(N(C)C)cc4)ccc3[nH]2)c1	5%	10µM*	-16%	13µM*
CCc1cccc2c(C#N)cn(CC(=O)NCCOC)c12	0%	10µM*	5%	-21%
CCOC(=O)c1sc2c(c1C)c(=O)c(C(=O)OCC)cn2CC	-9%	2.3µM*	-1%	8%
COc1cc(/C=C2/S/C(=N/S(=O)(=O)Cc3ccccc3)NC2=O)c([N+](=O)[O-])cc1OC	0%	?	-9%	?
Nc1nc2n(n1)C(c1ccco1)CC(c1ccc(Cl)cc1)N2 (stereo not drawn)	1%	20%	1%	?
CC[n+]1ccc(C)c2cc(P(=O)(c3ccccc3)c3ccccc3)ccc21	-5%	13µM*	?	?
O=C(NCCS(=O)(=O)N1CCN(c2ccccc2F)CC1)C1CC(=O)N(c2ccccc2)C1 (stereo not drawn)	4%	5%	2%	-12%
CC(C)CN(C(=O)COC(=O)C12CC3CC(CC(C3)C1)C2)c1c(N)n(Cc2ccccc2)c(=O)[nH]c1=O	-5%	1.2µM*	1%	0.13µM*
Nc1ccc2cc3ccc(N)cc3nc2c1	.	3.8µM*	.	2.4µM*
C/C(CS(=O)(=O)c1ccccc1)=N\O	-1%	-3%	7%	15%
Cc1nc(C)c(-c2csc(N)n2)s1	-1%	-12%	12%	0.33µM*
CC1=C(C#N)C(c2ccccc2O)C(C#N)=C(C)N1	-4%	6%	-3%	0%
CC1CCN(C(c2cccs2)c2nnnn2Cc2ccccc2)CC1 (stereo not drawn)	-29%	.	4%	2.6µM*
Cc1ccc(CC(=O)N2CCOCC2)cc1	-1%	2%	3%	-7%
Cc1c(C=O)c(C=O)c(C)n1Cc1ccccc1	-17%	.	21%	5.2µM*
Cc1ccc(OCc2cc(C(=O)N3CCCCCCC3)no2)cc1C	-7%	14%	-1%	1.7µM*
COc1ccc(CN2CCN(C(C)C(=O)NC(C)c3ccc(F)cc3)CC2)cc1F (stereo not drawn)	.	-12%	-4%	-13%
SMILES	SARS PLpro yeast	Pf growth 48h	AMA1 RON2 block	Pf growth 96h
O=C(Nc1ncn[nH]1)c1ccc(Cl)cc1Cl	-3%	59%	54%	-14%
CCOC(=O)C1CCN(c2cc3c(cc2NC(=O)c2ccc(F)cc2)n(C)c(=O)n3C)CC1	-2%	12µM*	-7%	-25%
CC(C)(C)NCC(O)COc1ccccc1C(C)(C)C (stereo not drawn)	0%	4.7µM*	-6%	?
O=C1c2ccccc2-c2onc3ccc(N4CCCC4)c1c23	1%	9.3µM*	?	39%
Cc1ccc(NS(=O)(=O)c2cccc(C(=O)Nc3c(C)n(C)n(-c4ccccc4)c3=O)c2)cc1	-2%	18%	-14%	23%
CCOc1ccccc1OCCN1CCCC1	-4%	81%	-11%	?
CC(C)Cc1ccc(CN2CCCC(NC(=O)c3ccnn3C)C2)cc1 (stereo not drawn)	7%	?	5%	-17%
